In the library only some 3% were active in any assay of this set; here they are far more common.
Tau FP inhib: tau fibrillization inhibition (FP). P10636. K18 P301L tau heparin fibrillization, Alexa594 FP, 6 h. Potency, µM (doses to about 57.7 µM), for the others: top-dose activity, negative = inhibition, actives largely listed as inhibitors. 0.39% of 280,000 active; further: nearly all actives have a fitted effect of over 55% in size
Target sequence (P10636 561-689 P618L limits assumed): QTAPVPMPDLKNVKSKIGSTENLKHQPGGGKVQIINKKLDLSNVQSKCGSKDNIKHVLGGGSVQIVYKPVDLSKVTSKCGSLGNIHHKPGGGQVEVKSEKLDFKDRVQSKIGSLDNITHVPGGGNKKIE
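Steps: dispense K18 P301L tau (15 uM plus 0.24 uM Alexa 594 tracer, final) in pH 7 sodium acetate; add compound; add heparin (20 uM final); incubate 6 hr, 37 C; add ThT (30 uM final); after 1 hr ambient, read FP.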
Tau fibril ThT: tau fibrillization inhibition (ThT binding). P10636. recombinant tau K18 P301L, heparin-induced fibrillization, ThT fluorescence. Potency, µM (doses to about 57.4 µM), without a hit: top-dose activity, negative = inhibition, most hits filed as inhibitors. 2.1% of 270,000 active; further: nearly all actives have a fitted effect of over 55% in size
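Fibril formation assay: tau K18 P301L at 15 uM with trace Alexa 594 label, heparin inducer 20 uM, pH 7 sodium acetate buffer, 37 C for 6 hr; endpoint ThT signal.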
TRb-SRC2 inh: disrupts binding of human TR beta to SRC2 | TRbeta-SRC2 peptide binding, fluorescence polarization; receptor liganded with 1 µM T3 | Potency, µM (series often up to 106 µM), inactives show at the highest dose activity change, negative = inhibition, most hits filed as inhibitors | 0.065% of 280,000 active | AID 1469;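 further: plate controls were bound peptide for no effect and peptide without receptor for full effect; nearly all actives have a fitted effect of over 50% in size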
Target sequence (P10828 whole entry, looked up): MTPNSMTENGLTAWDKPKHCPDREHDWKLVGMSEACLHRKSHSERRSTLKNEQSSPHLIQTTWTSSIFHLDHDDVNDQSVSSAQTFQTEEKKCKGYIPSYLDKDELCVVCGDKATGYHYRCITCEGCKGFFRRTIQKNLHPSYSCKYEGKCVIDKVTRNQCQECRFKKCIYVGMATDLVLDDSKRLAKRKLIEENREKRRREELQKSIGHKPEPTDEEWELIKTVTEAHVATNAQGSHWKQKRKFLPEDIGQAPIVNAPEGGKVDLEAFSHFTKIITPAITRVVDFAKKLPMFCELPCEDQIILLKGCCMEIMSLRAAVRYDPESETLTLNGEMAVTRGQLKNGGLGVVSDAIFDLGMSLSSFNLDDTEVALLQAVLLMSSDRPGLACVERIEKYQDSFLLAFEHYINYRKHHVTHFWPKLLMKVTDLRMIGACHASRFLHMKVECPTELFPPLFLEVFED
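Decrease in fluorescence polarization of 20 nM Texas Red SRC2 coactivator peptide flagged inhibition of its binding to 0.6 uM TRb LBD; 1 uM T3 included, incubation 5 hr, ex 555/em 632 nm.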
TR SRC2 fluor cs: counter-screen for TRb-SRC2 inhibitors: fluorescence interference. AID 1479. 0.29% of 280,000 active. Potency, µM (series often up to 106 µM), without a hit: top-dose fluorescence change, negative = quenching. TRb/SRC2 Texas Red total fluorescence interference; active means well fitted curve in either direction with a large enough effect; inconclusive means small, poorly fitted or top-dose-only effect
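Human TRb ligand-binding domain at 0.6 uM with 20 nM Texas Red SRC2 peptide in Tris buffer containing 1 uM T3 and 5% DMSO, incubated with compound 5 h at ambient temperature. Total fluorescence (555/632 nm) calculated as parallel + 2 × perpendicular.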
Tau fluor counter: counter-screen for tau fibril formation inhibitors; 0.93% of 280,000 active; AID 1463; tau K18 P301L (four-repeat tau fragment) Alexa594 fluorescence, heparin fibrillization; Potency, µM (titrated, usually from 57.7 µM), for the others: top-dose activity change, negative = decrease; further: nearly all actives have a fitted effect of over 55% in size
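Human K18 P301L tau (15 uM unlabeled plus 0.24 uM Alexa 594-labeled, final) in 100 mM sodium acetate pH 7 was mixed with compound and 20 uM heparin and incubated 6 hr at 37 C.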
The depositor's hits bear a star; u = inconclusive; x = no result given; [ ] = remark or other dose. Unless noted, the call rests on the fitted dose curve; in most records, active means well fitted curve in the direction sought with a large enough effect; inconclusive means small, poorly fitted or top-dose-only effect, or another doubt; inactive means no such curve, though single readings can be large; an effect the other way counts as inactive or inconclusive. Unless noted, on the % scale 0 is the no-effect control and ±100 the full control effect; potency means the concentration at half of the fitted maximal effect.

SMILES	Tau FP inhib	Tau fibril ThT	TRb-SRC2 inh	TR SRC2 fluor cs	Tau fluor counter
CCOc1c(Cl)cc(Cl)cc1CNCCSc1nnnn1C	0.5%	-11.0%	-7.9%	8.91µM*[quencher]	-14.4%
O=C(Nc1ccc(-c2nc3ccccc3[nH]2)cc1)c1ccc2c(c1)OCO2	5.8%	u	8.3%	-1.9%	-24.2%
O=C1CCCC2=C1C(c1ccccc1)C1C(=O)c3ccccc3C1=N2 (stereo unspecified)	-4.3%	-4.0%	1.9%	-1.1%	0.2%
O=C(NCCSc1ccc(Br)cc1)c1ccccc1	3.5%	-1.8%	1.9%	-7.9%	-5.9%
COc1ccc(OC)c(/C=C2\SC(=S)N(C(C(=O)O)c3ccccc3)C2=O)c1 (stereo unspecified)	-11.5%	15.8µM*	1.7%	-1.3%	-15.4%
O=C(OCC1CCC2OC2C1)C1CCC2OC2C1 (stereo unspecified)	x	x	3.0%[201 µM]	2.7%[201 µM]	x
CCN(CC)CCNC(=O)c1ccc2c(c1NCCO)C(=O)c1ccccc1C2=O	0.1%	15.8µM*	3.9%	-0.5%	u
N#C/C(=C\c1coc2ccccc2c1=O)C(N)=S	-7.4%	-14.3%	7.0%	-1.8%	-10.3%
CCOC(=O)c1c(NC(=O)C2CC2)sc(C)c1CC	u	28.2µM*	5.7%	-3.7%	-21.5%
CN(C)c1ccc(CNc2ccc3c(c2)ncn3C)cc1	-0.3%	u	-0.2%	-8.3%	15.8µM*[quencher]
CCc1ccc(NC(=O)c2sc3nc(C)c(Cl)c(C)c3c2N)cc1	10.3%	u	-0.1%	4.5%	-11.3%
CC(C)=CCC/C(C)=C\CO	x	x	6.2%[201 µM]	0.7%[201 µM]	x
CC(=O)Nc1ccc2nc3c(=O)n(C)c(=O)n(C)c3nc2c1	u	17.8µM*	-4.8%	-5.6%	-26.9%
COc1cc(SC#N)ccc1N=Cc1c(C)[nH]n(-c2ccc(C)cc2C)c1=O	u	14.1µM*	8.9%	-5.1%	-20.8%
COc1cccc(C(=O)/C(C#N)=N/Nc2cccc(-c3ccnc(C)n3)c2)c1	-2.4%	5.01µM*	-1.4%	-11.1%	u
C1=C/CC/C=C/CC/C=C/CC/1	x	x	-11.5%[201 µM]	-3.7%[201 µM]	x
Nc1c2c(nc3ccc(Br)cc13)N(Cc1ccccc1)CC2	16.0%	u	-0.4%	-2.0%	u
COc1cccc(N=Nc2c(N)[nH][nH]c2=O)c1	2.3%	u	-4.4%	2.3%	-28.5%
CCCCn1c(O)c(/C=C2\C=NN=C2c2ccccc2)sc1=S	11.2µM*	-10.6%	-3.9%	-0.7%	u
CC#CCN1c2ccccc2[C@]23C[C@@H](C(=O)OC)N(S(=O)(=O)c4ccc(C(F)(F)F)cc4)C2=NC(C(=O)OC)=C(C(=O)OC)[C@H]13	-4.9%[11.6 µM]	1.4%[11.5 µM]	4.6%[11.2 µM]	-0.9%[11.2 µM]	-3.1%[11.6 µM]
CCN1C=C(Cc2ccc(OC)cc2)C2=C(C1)C(c1ccc(OC)cc1)C(C#N)=C(N)O2 (stereo unspecified)	5.3%	u	u	50.1µM*[fluorescent]	-15.3%
C=C(C)COc1ccc(-c2[nH]ncc2-c2ccccc2OC)c(O)c1	-4.5%	u	-2.8%	-5.3%	15.8µM*[quencher]
CC(=O)NC(=S)Nc1ccc(NC(=S)NC(=O)/C=C/c2ccco2)cc1	-2.5%	x	7.5%	u	u
Cc1ccsc1/C=N/NC(=O)CO	0.1%	6.7%	3.0%	1.0%	8.3%
Oc1cc2c(cc1O)[C@@H]1c3ccc(O)c(O)c3OC[C@]1(O)C2	u	14.1µM*	3.0%	-1.6%	u
SMILES	Tau FP inhib	Tau fibril ThT	TRb-SRC2 inh	TR SRC2 fluor cs	Tau fluor counter
CC(C)c1ccc(NS(=O)(=O)c2ccc3[nH]cc(C(=O)NCC4CCCO4)c(=O)c3c2)cc1 (stereo unspecified)	15.8µM*	-8.0%	6.3%	-0.1%	u
Oc1ccc(N=Nc2n[nH]c(-c3ccccc3)n2)cc1	-5.0%	2.51µM*	-1.0%	-12.3%	-27.2%
O=C(N/N=C/c1c[nH]c2ccccc12)c1cc(-c2ccccc2)n[nH]1	14.7%	u	5.6%[53 µM]	-7.4%[53 µM]	25.1µM*[quencher]
Cc1ccc(S(=O)(=O)c2ccccc2)cc1S	u	28.2µM*	11.9%	0.3%	-16.8%
O=C(O)[C@H]1O[C@@H](Oc2ccc3ccc(=O)oc3c2)[C@H](O)[C@@H](O)[C@@H]1O	x	x	-1.8%	-2.5%	x
CC(C)CN(CC(C)C)S(=O)(=O)c1ccc(C(=O)Nc2sc3c(c2C(N)=O)CCN(C(C)C)C3)cc1	-4.7%	-1.6%	4.2%	-2.6%	u
Cc1ccc(N=Nc2c(O)c3ccccc3[nH]c2=O)c(S(=O)(=O)N(C)C)c1	8.8%	u	-12.8%	-0.5%	-14.0%
CCCCc1nc2c(c3c1C[C@H](C)OC3)CN(C(=O)C1CC1)CC2	6.2%[11.6 µM]	7.1%[11.5 µM]	-2.7%[11.2 µM]	-1.6%[11.2 µM]	0.3%[11.6 µM]
COc1ccc(NC(=O)c2cc3c(=O)n(Cc4ccco4)ccc3nc2C)c(OC)c1	-0.7%	-11.4%	4.0%	1.3%	-13.8%
Cc1cc(/C=C2\SC(=Nc3ccc(F)cc3)NC2=O)c(C)n1-c1ccc(S(N)(=O)=O)cc1	9.6%	14.1µM*	4.1%	-1.3%	u
Oc1c(Cl)cc(Cl)cc1C=Nc1ccccc1N1CCCC1	-12.7%	22.4µM*	6.0%	-3.6%	u
Cc1cccc2c1[nH]c1nc(N/N=C\c3ccco3)nnc12	-6.6%	6.31µM*	-16.2%	-1.0%	-27.6%
N#CC1=C(N)SC(N)=C(C#N)C1c1ccnc2ccccc12	u	28.2µM*	-2.0%	2.5%	-25.1%
COc1ccc(N2C(=O)C(Cl)=C(N3CCCC3)C2=O)cc1	u	u	-0.6%	-0.4%	-21.1%
COc1ccc(C)cc1Nc1nc(N)c2cc(OC)c(OC)cc2n1	u	-5.4%	-0.5%	-3.5%	20µM*[quencher]
O=C(Cc1cnn(-c2ccccc2)c1)c1ccc(O)c(O)c1O	u	14.1µM*	-2.7%	-0.4%	u
COCCCNC(=O)Cn1c(=O)n(-c2cccc(C)c2)c(=O)c2c1c1cc(C)ccc1n2C	-1.2%	-10.5%	-4.6%	-0.3%	-19.0%
COc1ccc(NC(=O)c2c(NCc3sccc3C)sc3c2CCCCC3)c(OC)c1	u	28.2µM*	-1.8%	-11.0%	u

Bioassay records (PubChem)
